# In PubChem BioAssay AID1159580 (chemical genetic matrix, 2015):
# Screen size: about 5,500 compounds; about 2,000 (36%) were called active. Another 18% or so got no clear call; they are omitted. The list shows a part of the results. Unmarked numbers belong to inactive results. Rule as the data show it: active = normalized growth mostly below about 0.91 (no sharp cut-off); inconclusive = no clear call, values can overlap the other calls; inactive = mostly above about 0.92.
# Test: chemical genetic growth profiling, strain panel (AID 1159580);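 also: tested at 20 µM; growth read once vehicle control cultures reached saturation at 30 °C; 1 = growth at the plate median or of vehicle wells; lower values mean less growth of the strain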
# Settings: S. cerevisiae deletion strains, growth OD
# [1] = locus YAR019C, strain CDC15, hits give low values
# [2] = locus YBL105C, strain PKC1, hits give low values
# [3] = locus YBR135W, strain CKS1, hits give low values
# [4] = locus YBR136W, strain MEC1, hits give low values
# [5] = locus YBR160W, strain CDC28, hits give low values
# [6] = locus YDL017W, strain CDC7, hits give low values
# [7] = locus YDL028C, strain MPS1, hits give low values
# [8] = locus YDL101C, strain DUN1, hits give low values
# [9] = locus YDL108W, strain KIN28, hits give low values
# [10] = locus YDL132W, strain cdc53, hits give low values
# [11] = locus YDL214C, strain PRR2, hits give low values
# [12] = locus YDR052C, strain DBF4, hits give low values
# [13] = locus YDR054C, strain cdc34, hits give low values
# [14] = locus YDR226W, strain ADK1, hits give low values
# [15] = locus YDR477W, strain SNF1, hits give low values
# [16] = locus YER123W, strain YCK3, hits give low values
# [17] = locus YER133W, strain GLC7, hits give low values
# [18] = locus YFL009W, strain cdc4, hits give low values
# [19] = locus YFL029C, strain CAK1, hits give low values
# [20] = locus YFR003C, strain YPI1, hits give low values
# [21] = locus YFR019W, strain FAB1, hits give low values
# [22] = locus YFR028C, strain CDC14, hits give low values
# [23] = locus YGR040W, strain KSS1, hits give low values
# [24] = locus YGR052W, strain FMP48, hits give low values
# [25] = locus YGR092W, strain DBF2, hits give low values
# [26] = locus YHR030C, strain SLT2, hits give low values
# [27] = locus YHR079C, strain IRE1, hits give low values
# [28] = locus YHR082C, strain KSP1, hits give low values
# [29] = locus YHR205W, strain SCH9, hits give low values
# [30] = locus YIL147C, strain SLN1, hits give low values
# [31] = locus YJL095W, strain BCK1, hits give low values
# [32] = locus YJL128C, strain PBS2, hits give low values
# [33] = locus YJL157C, strain FAR1, hits give low values
# [34] = locus YJR016C, strain ILV3, hits give low values
# [35] = locus YJR066W, strain TOR1 (second series), hits give low values
# [36] = locus YJR066W, strain TOR1, hits give low values
# [37] = locus YKL048C, strain ELM1, hits give low values
# [38] = locus YKL067W, strain YNK1, hits give low values
# [39] = locus YKL101W, strain HSL1, hits give low values
# [40] = locus YKL193C, strain SDS22, hits give low values
# [41] = locus YKL203C, strain TOR2, hits give low values
# [42] = locus YLR113W, strain HOG1, hits give low values
# [43] = locus YLR133W, strain CKI1, hits give low values
# [44] = locus YLR403W, strain SFP1, hits give low values
# [45] = locus YML070W, strain DAK1, hits give low values
# [46] = locus YMR001C, strain CDC5, hits give low values
# [47] = locus YMR205C, strain PFK2 (second series), hits give low values
# [48] = locus YMR277W, strain FCP1, hits give low values
# [49] = locus YNL006W, strain LST8, hits give low values
# [50] = locus YNL020C, strain ARK1, hits give low values
# [51] = locus YNL161W, strain CBK1, hits give low values
# [52] = locus YNL183C, strain NPR1, hits give low values
# [53] = locus YNL207W, strain RIO2, hits give low values
# [54] = locus YNL222W, strain SSU72, hits give low values
# [55] = locus YNL307C, strain MCK1 (second series), hits give low values
# [56] = locus YOL078W, strain AVO1, hits give low values
# [57] = locus YOL136C, strain PFK27, hits give low values
# [58] = locus YOR061W, strain CKA2, hits give low values
# [59] = locus YOR119C, strain RIO1, hits give low values
# [60] = locus YOR231W, strain MKK1, hits give low values
# [61] = locus YOR329C, strain SCD5, hits give low values
# [62] = locus YPL031C, strain PHO85, hits give low values
# [63] = locus YPL153C, strain RAD53, hits give low values
# [64] = locus YPL204W, strain HRR25, hits give low values
# [65] = locus YPL209C, strain IPL1, hits give low values
# [66] = locus YPL256C, strain CLN2, hits give low values
# [67] = locus YPR025C, strain CCL1, hits give low values
# [68] = locus YPR106W, strain ISR1, hits give low values
# [69] = locus YPR111W, strain DBF20, hits give low values
# [70] = strain NNK1, hits give low values
# [71] = strain TSCII, hits give low values
smiles,measurement,setting,value
Cc1c(Cl)cccc1NC(=S)N1CCCN(c2ccc(C(F)(F)F)cc2[N+](=O)[O-])CC1,normalized growth,[1],0.991
same,normalized growth,[2],0.979
same,normalized growth,[3],0.992
same,normalized growth,[4],0.971
same,normalized growth,[5],0.994
same,normalized growth,[6],0.993
same,normalized growth,[7],0.995
same,normalized growth,[8],0.977
same,normalized growth,[9],0.978
same,normalized growth,[10],0.986
same,normalized growth,[11],0.971
same,normalized growth,[12],0.991
same,normalized growth,[13],0.976
same,normalized growth,[14],0.987
same,normalized growth,[15],0.983
same,normalized growth,[16],0.988
same,normalized growth,[17],0.969
same,normalized growth,[18],0.98
same,normalized growth,[19],0.994
same,normalized growth,[20],0.987
same,normalized growth,[21],0.957
same,normalized growth,[22],0.995
same,normalized growth,[23],0.98
same,normalized growth,[24],1.04
same,normalized growth,[25],0.964
same,normalized growth,[26],0.842 (active)
same,normalized growth,[27],0.89
same,normalized growth,[28],1.06
same,normalized growth,[29],1
same,normalized growth,[30],0.989
same,normalized growth,[31],1.01
same,normalized growth,[32],0.942
same,normalized growth,[33],0.951
same,normalized growth,[34],0.982
same,normalized growth,[35],0.974
same,normalized growth,[36],1.02
same,normalized growth,[37],0.984
same,normalized growth,[38],0.974
same,normalized growth,[39],0.988
same,normalized growth,[40],0.995
same,normalized growth,[41],1.01
same,normalized growth,[42],0.859 (active)
same,normalized growth,[43],0.955
same,normalized growth,[44],0.952
same,normalized growth,[45],0.992
same,normalized growth,[46],0.961
same,normalized growth,[47],0.979
same,normalized growth,[48],0.997
same,normalized growth,[49],0.982
same,normalized growth,[50],0.972
same,normalized growth,[51],0.979
same,normalized growth,[52],1.05
same,normalized growth,[53],0.982
same,normalized growth,[54],0.984
same,normalized growth,[55],0.964
same,normalized growth,[56],0.989
same,normalized growth,[57],0.965
same,normalized growth,[58],0.963
same,normalized growth,[59],1.05
same,normalized growth,[60],0.993
same,normalized growth,[61],0.981
same,normalized growth,[62],0.979
same,normalized growth,[63],1
same,normalized growth,[64],0.931
same,normalized growth,[65],0.99
same,normalized growth,[66],0.866
same,normalized growth,[67],0.99
same,normalized growth,[68],0.969
same,normalized growth,[69],0.956
same,normalized growth,[70],0.985
same,normalized growth,[71],0.981
O=C(c1ccccc1)C1CCN(c2ccc(C(F)(F)F)cc2[N+](=O)[O-])CC1,normalized growth,"locus YAL013W, strain DEP1, hits give low values",0.995
same,normalized growth,"locus YBR229C, strain ROT2, hits give low values",1.01
same,normalized growth,[8],0.995
same,normalized growth,"locus YDL134C, strain PPH21, hits give low values",1.01
same,normalized growth,"locus YDR150W, strain NUM1, hits give low values",1
same,normalized growth,"locus YEL061C, strain CIN8, hits give low values",1
same,normalized growth,"locus YGR078C, strain PAC10, hits give low values",0.982
same,normalized growth,[26],1.02
same,normalized growth,"locus YHR087W, strain rtc3, hits give low values",0.98
same,normalized growth,"locus YJR043C, strain POL32, hits give low values",1
same,normalized growth,"locus YJR075W, strain HOC1, hits give low values",0.946
same,normalized growth,"locus YLR039C, strain RIC1, hits give low values",1.02
same,normalized growth,"locus YLR058C, strain SHM2 (second series), hits give low values",0.997
same,normalized growth,"locus YLR085C, strain ARP6, hits give low values",0.953
same,normalized growth,"locus YLR262C, strain YPT6, hits give low values",1.01
same,normalized growth,"locus YML094W, strain GIM5, hits give low values",1.01
same,normalized growth,"locus YMR219W, strain ESC1, hits give low values",0.996
same,normalized growth,"locus YMR263W, strain SAP30, hits give low values",0.998
same,normalized growth,"locus YMR307W, strain GAS1, hits give low values",0.991
same,normalized growth,"locus YNL153C, strain GIM3, hits give low values",0.991
same,normalized growth,"locus YNL298W, strain CLA4 (second series), hits give low values",1.02
same,normalized growth,"locus YNL322C, strain KRE1, hits give low values",1.01
same,normalized growth,"locus YNR030W, strain Alg12, hits give low values",1.04
same,normalized growth,"locus YPL055C, strain LGE1, hits give low values",0.999
same,normalized growth,"locus YPL241C, strain CIN2, hits give low values",0.931
same,normalized growth,"locus YPR135W, strain CTF4, hits give low values",0.978
Cc1c(Cl)cccc1NC(=S)N1CCCN(c2nc3ccc(Cl)cc3s2)CC1,normalized growth,[1],0.977
same,normalized growth,[2],0.977
same,normalized growth,[3],0.983
same,normalized growth,[4],0.979
same,normalized growth,[5],0.978
same,normalized growth,[6],0.972
same,normalized growth,[7],0.978
same,normalized growth,[8],0.965
same,normalized growth,[9],0.983
same,normalized growth,[10],0.99
same,normalized growth,[11],0.97
same,normalized growth,[12],0.986
same,normalized growth,[13],0.975
same,normalized growth,[14],0.984
same,normalized growth,[15],0.933
same,normalized growth,[16],0.936
same,normalized growth,[17],0.941
same,normalized growth,[18],0.98
same,normalized growth,[19],0.968
same,normalized growth,[20],0.985
same,normalized growth,[21],1.01
same,normalized growth,[22],0.98
same,normalized growth,[23],0.937
same,normalized growth,[24],0.975
same,normalized growth,[25],0.722
same,normalized growth,[26],0.625 (active)
same,normalized growth,[27],0.7
same,normalized growth,[28],1.06
same,normalized growth,[29],0.97
same,normalized growth,[30],0.981
same,normalized growth,[31],0.863
same,normalized growth,[32],0.957
same,normalized growth,[33],0.897
same,normalized growth,[34],0.978
same,normalized growth,[35],0.84
same,normalized growth,[36],0.947
same,normalized growth,[37],0.97
same,normalized growth,[38],0.947
same,normalized growth,[39],0.963
same,normalized growth,[40],0.978
same,normalized growth,[41],0.974
same,normalized growth,[42],0.794 (active)
same,normalized growth,[43],0.941
same,normalized growth,[44],0.898
same,normalized growth,[45],0.972
same,normalized growth,[46],0.982
same,normalized growth,[47],0.971
same,normalized growth,[48],0.976
same,normalized growth,[49],0.963
same,normalized growth,[50],0.909
same,normalized growth,[51],0.986
same,normalized growth,[52],0.989
same,normalized growth,[53],0.976
same,normalized growth,[54],0.98
same,normalized growth,[55],0.951
same,normalized growth,[56],0.992
same,normalized growth,[57],0.942
same,normalized growth,[58],0.87
same,normalized growth,[59],0.974
same,normalized growth,[60],0.876
same,normalized growth,[61],0.974
same,normalized growth,[62],0.937
same,normalized growth,[63],0.908
same,normalized growth,[64],0.876
same,normalized growth,[65],0.978
same,normalized growth,[66],0.772 (active)
same,normalized growth,[67],0.975
same,normalized growth,[68],0.981
same,normalized growth,[69],0.992
same,normalized growth,[70],0.984
same,normalized growth,[71],0.976
